Hit rate of the full screen: of about 340,000 compounds, about 1,000 (0.29%) were called active. The list is a sample of the results. Measured potencies and affinities stand elsewhere. Values without a mark were called inactive. Rule as the data show it: inconclusive = inhibition above about 27% without an active follow-up result; inactive = below that.

This experiment is described as follows: NS1A inhibition, H1N1 influenza, cell based functional assay (AID 504329). Particulars: percent inhibition, at 12.5 µM, active compounds read high.
A word on the inhibition: it is the change of the read-out against control, counted positive when it falls. As for `Cn1nc(C(C)(C)C)cc1C(=O)NNC(=O)c1ccc(C(F)(F)F)cc1`, the inhibition was -21.4%. Under `O=C(NNc1cccc(Cl)n1)c1ccccc1CC[N+](=O)[O-]` stands -1.98%; under `CCn1nc(NS(=O)(=O)c2ccc([N+](=O)[O-])cc2)c2cc3ccccc3nc21`, 4.22%. Under `CCC(C)(C)C1CCC2(CC1)NC(=O)N(CC(=O)N(C)Cc1ccc3c(c1)OCCO3)C2=O` (centres undefined) stands -14.3%.

`CCN1/C(=C2\C(=O)N(C)C(=S)N2C)C=Cc2ccccc21`: the inhibition is 6.98%. Turning to `CCN1C(=O)/C(=c2\o/c(=C3\C=Cc4ccccc4N3CC)c(=O)n2CC)SC1=S`, the inhibition was 19.6%. With `O=C(NCCO)Nc1ccc(Cl)cc1` the figure was 0.44%. With `Cc1ccc(S(=O)(=O)CCC(=O)Nc2nccs2)cc1` the figure was 6.51%. For `O=C(Cc1c[nH]c2ccccc12)NNCc1ccc(N(CCCl)CCCl)cc1`, the inhibition is 14.4%. Take `Oc1[nH]c2ccccc2c1N=Nc1ccc(F)cc1`: the inhibition is -3.37%. For `O=C(O)c1ccc(N=Nc2c(O)[nH]c3ccccc23)cc1`, the inhibition was -7.55%. For the molecule `O=C(Cc1ccc(Cl)c(Cl)c1)N1CCOCC1`, the inhibition is -9.69%. On to `O=C(N/N=C/c1cccc([N+](=O)[O-])c1O)C(O)(c1ccccc1)c1ccccc1`, for which the inhibition is -8.83%. Take `Cc1cc([N+](=O)[O-])cc(/C=N\NC(=O)C2COc3ccccc3O2)c1O` (centres undefined): the inhibition was 19.3%.

As to `Cc1ccc(C(=O)N/N=C\c2ccccc2[N+](=O)[O-])cn1`, the inhibition is 4.04%. With `O=C(N/N=C/c1ccccc1[N+](=O)[O-])c1cccs1` the figure was -0.41%; with `Cc1cc(C(=O)N/N=C/c2cc(Cl)cc([N+](=O)[O-])c2O)n[nH]1`, -7.04%. With `O=C(N/N=C\c1cc2c(cc1[N+](=O)[O-])OCO2)c1cccs1` the figure was -1.36%.

For `CCNC(=S)N(Cc1ccc2c(c1)OCO2)C1CC(=O)N(c2ccc(OC)cc2)C1=O` (centres undefined), the inhibition is -4.24%. Consider `O=C(NCCN1CCOCC1)C(=O)NCc1ccco1`, for which the inhibition is -2.57%. `CC1CCC(NC(=O)CSc2nncs2)CC1` (centres undefined): the inhibition is 1.05%. Take `Cc1cc2nc(-c3ccc(SCC(=O)Nc4ccc(S(=O)(=O)NC5CC5)cc4)nc3)[nH]c2cc1C`: the inhibition is -2.72%. Under `C=CCOc1ccccc1/C=C/C(=O)O` stands 1.54%. Under `CN(C)c1cccc2c(/C=N/O)ccc(N(C)C)c12` stands 5.22%.

`CC(=O)c1ccc(N(C)C)c2c(N(C)C)cccc12`: the inhibition was -6.19%.

In the case of `Cc1ccc(-n2nc(C)c3c2OC(N)=C(C#N)C3c2ccncc2)cc1` (centres undefined), the inhibition is -2%.

As for `Cc1nn(-c2ccccc2)c2c1C(c1ccccc1)C(C#N)=C(N)O2` (centres undefined), the inhibition is -4.13%.

Turning to `Cc1nn(-c2ccccc2)c2c1C(c1cccs1)C(C#N)=C(N)O2` (centres undefined), the inhibition is 11.8%. Under `Cc1ccc(-n2nc(C)c3c2OC(N)=C(C#N)C3c2ccco2)cc1` (centres undefined) stands 15.8%.

The record behind these values is PubChem BioAssay AID504329 (Southern Research Specialized Biocontainment Screening …, 2011).
